Screening results (PubChem BioAssay)
An excerpt weighted towards active compounds, which were near 0.81% of everything screened.
COUP-TFII inh – blocks human COUP-TFII nuclear receptor; inhibition, % at 8.6 µM; AID 686940; P24468; hit rate 0.7% among 370,000; HEK293T NGFI-A luciferase reporter, luminescence;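 active means inhibition above a per-plate cutoff, mean inhibition of test wells between control levels plus 3 SD, cut at about 38% in these data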;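 further: cells cotransfected with COUP-TFII expression vector driving the NGFI-A reporter; 0% = median of COUP-TF2 test wells and 100% = reporter-only cells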
LRH-1 inv ag – inverse agonists of human LRH-1 (NR5A2). HEK293T StAR-luciferase reporter, LRH-1 transfected, 24 h. inhibition, % at 3.6 µM. hit rate 0.13% among 360,000. AID 602396;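 active means inhibition above the mean inhibition of all tested compounds plus 3 SD, cut at about 73% in these data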;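 further: 0% = DMSO wells and 100% = reporter-only cells lacking LRH-1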
NCOA2 inhibitor – inhibits human steroid receptor coactivator 2 | Q15596 | HEK293 GAL4-SRC2 luciferase reporter, luminescence | inhibition, % at 9 µM | hit rate 0.17% among 370,000;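 active means inhibition above the mean inhibition of all tested compounds plus 3 SD, set per campaign, cut at about 52% in these data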;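 further: 0% = DMSO treated cells and 100% = cells given Gossypol at 36 µM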
NCOA3 inh – inhibitors of human steroid receptor coactivator 3 (SRC3) | Q9Y6Q9 | HEK293 GAL4-SRC3 luciferase reporter, luminescence | inhibition, % at 3.6 µM | hit rate 0.17% among 360,000;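 active means inhibition above a per-campaign cutoff, the mean of all compounds plus 3 SD, cut at about 60% in these data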;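 further: 0% = DMSO-treated cells and 100% = gossypol-treated cells at 36 µM; higher means less SRC3-driven luciferase light from the GAL4 reporter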
NCOA1 inh – inhibits human SRC1 coactivator | Q15788 | HEK293 GAL4-SRC1 luciferase reporter, luminescence | inhibition, % at 3.6 µM | hit rate 0.12% among 360,000 | AID 588354;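 active means inhibition above the campaign mean plus 3 SD, with each screening campaign given its own cutoff, cut at about 60% in these data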;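 further: 0% = DMSO treated cells and 100% = gossypol at 36 µM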
VP16 Luc counter – counter-screen for COUP-TFII antagonists: inhibitors of VP16 | AID 687007 | HEK293 Gal4-VP16 luciferase reporter, luminescence | inhibition, % at 8.5 µM | hit rate 25% among 2,500 | shares compounds with COUP-TFII inh; in the data active means inhibition above about 13%
COUP-TFII conf – confirmation of human COUP-TFII (NR2F2) inhibitors. shares compounds with COUP-TFII inh. HEK293 NGFI-A luciferase reporter, luminescence. inhibition, % at 8.5 µM. hit rate 45% among 2,500;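 active means mean inhibition over three repeats above a set limit taken from the earlier primary screen, cut at about 38% in these data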;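 further: 100% = cells given the luciferase reporter alone without the COUP-TF2 vector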
* = called active by the depositor; x = no result given.

SMILES | COUP-TFII inh | LRH-1 inv ag | NCOA2 inhibitor | NCOA3 inh | NCOA1 inh | VP16 Luc counter | COUP-TFII conf
CN(c1ccc(Cl)cc1)c1cc(=O)n(C)c2ccccc12 | -27 | -15 | -39 | 27 | 5 | x | x
Cc1ccc(C(=O)O/N=C(\N)c2ccccn2)c(Cl)c1 | 78* | 50 | 77* | 57 | 36 | 20* | 47*
COc1ccc(OC)c(NC(=O)CCC(=O)Oc2ccc(C)cc2)c1 | 39* | 11 | -15 | 6 | 0 | -6 | 0
Fc1ccccc1CNc1ncnc2sccc12 | 48* | 33 | 27 | 27 | 22 | 10 | 41*
O=C(O)CCCc1ccc2c(c1)CCc1ccccc1-2 | 75* | -9 | 74* | 19 | 17 | 57* | 49*
Cc1ccc(C(=O)N2CCN(C(=O)CN3CCCC3)C2)cc1 | 1 | 34 | 7 | 19 | 5 | x | x
COc1ccc(OCCN2CCN(S(=O)(=O)c3ccccc3C#N)CC2)cc1 | 15 | 13 | 9 | 16 | -2 | x | x
COc1ccc(/C=C2\Sc3ccc(C(=O)N4CCN(Cc5ccccc5)CC4)cc3N(C)C2=O)cc1OC | 71* | 32 | 23 | 28 | 11 | 6 | 58*
COc1ccc(C2CC(=O)c3c(C)nc(N4CCN(Cc5ccccc5)CC4)nc3C2)cc1OC (centres undefined) | 62* | 15 | 22 | 14 | -4 | 8 | 39*
C[C@H](CO)N1C[C@H](C)[C@@H](CN(C)C(=O)C2CC2)OCc2cnnn2CCCC1=O | -9 | 0 | -1 | -15 | 9 | x | x
CCOc1ccc(-c2cc(CCCC(=O)NCCCOC)no2)cc1 | 59* | 15 | 69* | 4 | 3 | 23* | 3
Cc1nnc(SCC(=O)N2CCC(c3noc4ccc(F)cc34)CC2)s1 | 49* | 21 | 46 | 63* | 62* | 5 | 19
COc1cc(OC)cc(-c2cc3nc(C)c(CCC(=O)O)c(C)n3n2)c1 | 89* | 53 | 78* | 55 | 53 | 89* | 97*
COc1ccc(C(=O)c2ccccc2)c2c(O)ccc(C(=O)c3ccccc3)c12 | 43* | 27 | 32 | 18 | 17 | 5 | 63*
CCCc1ccc(C(=O)O/N=C(\N)c2ccccn2)cc1 | 68* | 45 | 59* | 47 | 55 | -31 | 53*
COc1cccc(NC(=O)CSc2nnc(-c3cc(C)n(-c4ccccc4)c3C)o2)c1 | 68* | 59 | 40 | 49 | 43 | 30* | 70*
O=C(c1cc(S(=O)(=O)N2CCN(c3ccccc3)CC2)ccc1Cl)N1CCCC(C(F)(F)F)C1 (centres undefined) | 46* | 31 | 33 | 29 | 4 | 2 | 32
C=CCN(C(=O)[C@@H](C1CC1)[C@@H](O)c1ccc2ccccc2c1)c1ccccc1 | 0 | x | 4 | x | x | x | x
COc1ccccc1CNc1ncnc2sccc12 | 62* | 31 | 25 | 23 | 17 | 7 | 53*
O=C(N/N=C/c1ccc(OC(F)F)cc1)c1ccc(Br)cc1 | -18 | -15 | -13 | 14 | -4 | x | x
COc1ccc(-n2c(-c3ccccc3)nnc2-c2ccc(Cl)cc2)cc1 | -1 | 5 | -31 | -15 | -1 | x | x
COc1ccc(OCCN2CCN(S(=O)(=O)c3ccccc3C(F)(F)F)CC2)cc1 | 41* | -7 | -2 | 4 | 6 | 0 | 9
COc1ccc(CN(C)Cc2nc(Cc3cccc(F)c3)no2)c2cccnc12 | 60* | 32 | 23 | 28 | 19 | -10 | 47*
CC1CCCC=CC2CC(OC(=O)CN(C)C)CC2C(O)C=CC(=O)O1 (centres undefined) | 51* | 37 | 3 | 51 | 0 | 16* | 16
COc1cc(NC(=O)CSc2nc3[nH]ncc3c(=O)n2-c2ccccc2C)cc(OC)c1OC | -1 | 18 | -9 | -3 | 1 | x | x
SMILES | COUP-TFII inh | LRH-1 inv ag | NCOA2 inhibitor | NCOA3 inh | NCOA1 inh | VP16 Luc counter | COUP-TFII conf
CC1(C)CC(N2CCCCC2)=CC(=[N+]2CCCCC2)C1 | 67* | 56 | 11 | 48 | 43 | 9 | 51*
CSc1ccccc1NC(=O)COc1ccc(Cl)cc1Cl | 3 | -18 | -26 | -24 | -27 | x | x
CCN(CC)CCNC(=O)COc1ccc(Cl)cc1Cl | 12 | -8 | 9 | 3 | 6 | x | x
CC(=O)N[C@@H](C)c1nc2ccccc2n1CCCN1CCN(c2nc(-c3ccc(C)cc3)cs2)CC1 | 62* | 16 | 20 | -8 | -2 | -11 | 48*
COn1c(=O)c(-c2ccccc2)[n+]([O-])c2ccccc21 | -9 | -1 | 9 | -3 | -7 | x | x
COCCCNC(c1ccccc1)c1ccncc1 (centres undefined) | 3 | 5 | 3 | -51 | 3 | x | x
CC(C)CCCCCCCCCCCCC(=O)NCC(=O)NC1C(C)OC(Nc2ncnc3nc[nH]c23)C(O)C1O (centres undefined) | 78* | 88* | 40 | 91* | 87* | 14* | 82*
CN(C)c1ccc(CNc2ncnc3sccc23)cc1 | 66* | 47 | 19 | 12 | 25 | 11 | 52*
COc1cc(C=C2CN(C)C(=O)C2=O)ccc1O | 3 | 2 | -31 | -14 | -47 | x | x
COc1ccc(NC(=O)COc2ccc3c(c2)CCC3)cc1 | 1 | -9 | -12 | -5 | -14 | x | x
CN(C)c1ccc(CC(=O)N2CCCCC2c2cc(C(=O)Nc3ccccc3Cl)no2)cc1 (centres undefined) | 48* | 17 | 22 | 5 | 7 | 2 | 26
O=C(Nc1ccccc1)c1ccc(CN2CCc3ccccc3C2)cc1 | 35 | 5 | -13 | -16 | -1 | x | x
O=C(CCCc1nc(-c2ccc(Cl)cc2)no1)Nc1cccnc1 | 41* | 17 | 22 | 5 | 9 | 0 | 22
NC(=Nc1nc(-c2ccccn2)cc2ccccc12)c1ccccn1 | 42* | 57 | -69 | 81* | 71* | -8 | -2
Cc1cccc(-c2ncc(CN3CCN(C4CCCC4)C(CCO)C3)cn2)c1 (centres undefined) | 3 | -6 | -11 | 3 | 2 | x | x
N/C(=N\OC(=O)c1ccc(Cl)cc1Cl)c1ccccn1 | 37 | -29 | 46 | 15 | -33 | x | x
CCCc1c(-c2ccccc2OC)ncn1CCc1ccccc1OC | 31 | x | 9 | x | x | x | x
Cc1oc(-c2ccc(Cl)cc2)nc1CS(=O)CC(=O)NCCCN1CCN(Cc2ccccc2)CC1 (centres undefined) | 62* | 34 | 31 | 32 | 35 | 8 | 65*
COc1ccc(S(=O)(=O)NCc2cccnc2)cc1Br | 48* | 10 | 23 | 14 | -3 | 6 | 39*
Cc1cc(C)nc(SCC(=O)OCC(=O)Nc2nc3ccccc3s2)n1 | -8 | -17 | -3 | 8 | -8 | x | x
